# Screens deposited in PubChem by National Center for Advancing Translational Sciences (NCATS).
# Rows were chosen to be rich in hits. Some 7% of all compounds tested hit in one or more screens of this group.
# a7 integrin act: qHTS for Activators of Integrin-Mediated Alleviation for Muscular Dystrophy | alpha7betagal myoblasts, beta-gal FDG fluorescence, 48 h | Potency, µM (series often up to 38.3 µM), usual class: activators | hit rate 0.064% among 350,000 | AID 624291, 2012; note: nearly all actives have a fitted effect of over 60% in size
#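 alpha7betagal+/- myoblasts (passage 13, 250/well) treated 48 h at 37C with compounds at 1:260 dilution of DMSO stock. Lysed, then beta-galactosidase activity read as FDG fluorescence (ex 480/em 540) after 30 min, with pre-read for autofluorescence.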
# DRD3 antagonist: qHTS of D3 Dopamine Receptor Antagonist: qHTS | D3R cells, DiscoveRx beta-arrestin luminescence, antagonist mode; active compounds read low | max response, negative = inhibition, % | hit rate 2.5% among 360,000 | AID 652054, 2013; in the data active = max response below about -50%; inconclusive = no clear call, values can overlap the other calls
# Target sequence (P35462 whole entry, looked up): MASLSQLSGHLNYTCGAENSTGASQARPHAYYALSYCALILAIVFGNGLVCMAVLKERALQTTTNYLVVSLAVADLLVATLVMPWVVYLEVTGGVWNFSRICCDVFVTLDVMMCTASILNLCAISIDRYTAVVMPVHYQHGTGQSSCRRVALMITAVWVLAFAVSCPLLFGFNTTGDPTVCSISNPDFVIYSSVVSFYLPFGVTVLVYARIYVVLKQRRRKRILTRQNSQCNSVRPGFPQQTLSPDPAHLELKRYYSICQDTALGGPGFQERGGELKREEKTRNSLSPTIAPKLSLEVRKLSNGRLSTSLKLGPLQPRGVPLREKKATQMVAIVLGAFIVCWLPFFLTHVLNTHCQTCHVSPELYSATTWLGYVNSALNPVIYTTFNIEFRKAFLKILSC
#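 Cells plated overnight at 1500 cells/well, then exposed to library compounds with dopamine controls for 90 minutes at 37 degrees C. DiscoveRx reagent added for 30–60 minutes at room temperature; luminescence read, quantitative HTS format.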
# ATXN2 expr inh: Primary qHTS for Inhibitors of ATXN expression; Potency, µM (highest dose often 57 µM), actives largely listed as inhibitors; HEK-293 ATXN2-luciferase reporter, luminescence, 24 h; hit rate 0.72% among 360,000; note: nearly all actives have a fitted effect of over 55% in size
#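 ATXN2-luciferase reporter cells (luciferase flanked by upstream and downstream ATXN2 gene portions) were treated 24 h at 37 °C with compounds at up to 57 uM. SteadyGlo luminescence gave expression; GF-AFC fluorescence gave viability.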
# D3 ag: qHTS of D3 Dopamine Receptor Agonist: qHTS; D3R DiscoveRx beta-arrestin cells, luminescence, 90 min; max activation, %; hit rate 0.58% among 410,000; in the data active = max activation above about 30%
#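 Agonist mode: compounds and dopamine controls were applied to plated cells for 90 min at 37 degrees C after an overnight attachment at 1500 cells/well. Luminescent read-out followed 30 - 60 minutes at room temperature with DiscoveRx detection reagent.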
# IL1B secr inh: qHTS for Inhibitors of Inflammasome Signaling: IL-1-beta AlphaLISA Primary Screen. hit rate 4.7% among 360,000. THP-1 LPS/ATP IL-1B secretion, AlphaLISA, 16 h; active compounds read low. activity change, % at 57.5 µM. AID 743279, 2014; in the data active = activity change below about -50%; inconclusive = mostly about -30% to -49%
#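 THP-1 cells pretreated 1 hr with compounds (up to 57.5 uM final), then stimulated with LPS (250 ng/mL final) plus ATP (1.25 mM final); secreted IL-1B measured by AlphaLISA after 16 hr, decreased signal indicating inhibition.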
# ATXN viability: Viability Counterscreen for Primary qHTS for Inhibitors of ATXN expression; S2 cells (HEK-293 line with an ATXN2-luciferase reporter) viability, CellTiter-Fluor protease fluorescence, 24 h; Potency, µM (top dose mostly 56.7 µM), actives largely listed as cytotoxic; hit rate 0.49% among 400,000; AID 651635, 2014; note: nearly all actives have a fitted effect of over 40% in size
# Hits are given with their value; i = inactive; ? = inconclusive; nt = no result shown; [ ] = another dose, or the depositor's remark. Unless noted, calls come from the whole dose curve; as a rule, active = well fitted curve in the direction sought with a large enough effect; inconclusive = small, poorly fitted or top-dose-only effect, or another doubt; inactive = no such curve, though single readings can be large; an effect the other way counts as inactive or inconclusive.
SMILES,a7 integrin act,DRD3 antagonist,ATXN2 expr inh,D3 ag,IL1B secr inh,ATXN viability
CC(=O)Nc1ccc(S(=O)(=O)NCc2cn3c(C)csc3n2)cc1,i,-69,i,i,i,i
COc1ccc(/C(N)=N/OC(=O)CSc2ccccc2)cc1,i,i,i,i,-60,i
CN(CC(=O)NNC(=O)c1cccnc1)S(=O)(=O)c1cc(Cl)ccc1Cl,i,i,i,i,i,i
CCCc1cc(=O)n2[nH]cc(-c3ccc(Cl)cc3)c2n1,i,i,10µM,i,i,?
CC(=NNC(=S)Nc1ccccc1Cl)c1ccccn1,i,i,?,i,-102,?
CCCNC(=O)N1[C@H](c2ccc(C)s2)[C@@H](C)C(=O)[C@@H](C)[C@@H]1c1ccc(C)s1,nt,nt,i,i,nt,i
Cc1cccc(C)c1OCC(=O)N/N=C/c1ccc2c(c1)OCO2,i,i,i,i,i,?
O=C(CNC(=O)c1ccccc1F)N/N=C/c1cc(Br)ccc1OC(=O)/C=C/c1ccco1,i,i,?,i,i,i
COc1ccc(C2C(C(N)=O)=C(C)Nc3nc(SCc4ccccc4Cl)nn32)cc1OC (stereo not given),nt,nt,i,i,nt,i
C[C@H]1NC(=O)[C@]2(C)[C@@H](c3ccccc3)[C@H]3COc4ccccc4[C@@H]3N2C1=O,i,i,i,i,i,i
Cc1ccc(NC(=O)c2cc([N+](=O)[O-])ccc2NCc2cccnc2)cc1Cl,i,i,i,i,-54,i
Cc1cccc(OCc2nnc3n2CCCCC3)c1,i,i,i,i,i,i
Cc1ccc(Nc2nc(N)nc(CN3CCCCCC3)n2)c(C)c1,i,i,i,i,i,i
CN1CCN(C(c2ccccn2)c2cc(Cl)c3cccnc3c2O)CC1 (stereo not given),i,-126,nt,i,i,i
Cc1ccccc1Nc1nc(N)nc(CSc2nc3ccccc3c(=O)n2C)n1,i,i,?,i,-53,?
COc1cccc2c1O/C(=N\O)C(C(=O)Nc1cccc(Br)c1)C2 (stereo not given),i,-54,i,i,i,i
O=C(Nc1ccccc1[N+](=O)[O-])c1cc(S(=O)(=O)Nc2ccccn2)ccc1Cl,i,i,i,i,i,i
Cc1ccc(NC(=O)c2ccco2)c(NC(=O)c2ccccc2)c1,i,i,i,i,i,i
N=c1c2c(ncn1CCN1CCOCC1)Oc1cc(O)ccc1C2c1ccccc1 (stereo not given),i,i,i,i,-75,i
Cc1nnc(NC(=O)Cc2ccc(OCc3c(C)noc3C)cc2)s1,i[7.66 µM],i,i,i,i,i
COc1ccc(/C(O)=C2/C(=O)C(=O)N(c3ncccn3)C2c2ccc(F)cc2)cc1 (stereo not given),i,i,i,i,i,?
O=S(=O)(c1cccs1)N1CCCc2cccc(O)c21,i,-73,i,i,i,i
CN(C)C(CNC(=O)c1cccc(S(=O)(=O)N2CCN(c3ccccc3)CC2)c1)c1ccccc1 (stereo not given),i,-71.2,i,i,i,i
COCCNC(=O)c1cccc(OC2CCN(Cc3ccc(Cl)c(F)c3)CC2)c1,i,i,i,i,-53.3,i
COc1ccc(C2N(c3ccc(Cl)cc3)N=C(C(C)=O)N(C)N2C(C)=O)cc1 (stereo not given),i,i,i,i,-58,?
SMILES,a7 integrin act,DRD3 antagonist,ATXN2 expr inh,D3 ag,IL1B secr inh,ATXN viability
COc1cc(CNCCc2ccccc2)ccc1OCc1ccc(Cl)nc1,i,i,i,i,-52,i
NC(c1csc(Nc2nncc3ccccc23)n1)c1ccccc1Cl (stereo not given),nt,i,i,i,i,?
OCc1ccccc1-c1nc(NCC2CC2)nc2ccsc12,nt,i,i,i,i,i
Cc1cc(C)cc(NC(=S)N(CCCN2CCN(C)CC2)Cc2cccs2)c1,i,i,i,i,i,i
O=C(CC(SCCO)c1ccc2c(c1)OCO2)c1cccs1 (stereo not given),i,i,i,i,-75,?
NC(N)=NCCCS(=O)(=O)Nc1ccc(Nc2c3ccccc3nc3cc([N+](=O)[O-])ccc23)cc1,i,i,i,i,i,?
COc1ccc(/C=N/NC(=O)c2nc(-c3ccccc3)n(-c3ccccc3)n2)c(O)c1,i,i,3.98µM,i,i,i
C=CC(=O)Nc1cccc(Oc2ccnc(Nc3ccc(N4CCN(C)CC4)cc3)n2)c1,i,i,i,i,-101,?
O=C(NCC1CC1)c1cccc2c(-c3ccc(F)c(F)c3)coc12,nt,i,i,i,i,i
CCN(CCO)c1ccc(Nc2cc(-c3ccc(-c4ccccc4)cc3)ncn2)cc1,nt,i,?,i,i,?
Cc1ccc(NC(=O)COc2ccccc2)cc1Cl,i,i,i,i,-50.8,i
CC(C)c1ccc(N(C(=O)c2snc(C(N)=O)c2N)C(C(=O)NCC2CCCO2)c2ccc(N(C)C)cc2)cc1 (stereo not given),i,i,i,i,-79,i
Clc1ccc(CN2CCCCCCC2)cc1Cl,i,-90,i,i,i,i
C=CC[C@H](CC(=O)N(CCO)Cc1ccccc1)C(=O)N[C@@H](COC(=O)[C@@H](CC=C)CC(=O)OC(C)(C)C)Cc1c[nH]c2ccccc12,i,i,?,i,?,nt
COc1ccc(/C=C2\SC(=S)NC2=O)cc1OS(=O)(=O)c1ccc(NC(C)=O)cc1,i,i,i,i,i,i
COc1cc2c(cc1OC)CN(Cc1cc(=O)oc3c(C)c(C)ccc13)CC2,i,i,?,i,i,nt
S=C(NCc1ccco1)N1CCN(c2ccccc2Cl)CC1,i,i,i,i,i,i
O=C(COc1ccc(F)cc1)N(Cc1ccco1)C1CCS(=O)(=O)C1 (stereo not given),i,i,i,i,i,i
O=c1cc(-c2ccc([N+](=O)[O-])cc2)c2cc3c(cc2[nH]1)OCCO3,i,i,i,36,?,?
O=C(/C=C/c1ccc(-c2ccccc2[N+](=O)[O-])o1)c1ccccc1,i,i,i,i,-67,i
O=[N+]([O-])c1ccc(O)c(/C=N/Nc2ccc(Cl)nn2)c1,i,-84.1,?,i,i,?
Clc1cccc(OCCN2CCOCC2)c1,i,-66.2,i,i,i,i
CCOC(=O)c1cnc2ccc(Cl)cc2c1N1CCN(C)CC1,i,i,i,i,i,i
Cc1cccc(NC(=O)CSc2nnc(-c3ccco3)c(-c3ccco3)n2)c1,i,i,i[11.3 µM],i,-94,i
Cc1cc(C)nc(N2N=C(c3ccccc3)CC2=O)n1,i,i,i,i,i,i
